In PubChem BioAssay (Tox21) one finds Potency and outcome data, which are given here for 13 compounds.

The nature of experiment [1]: qHTS assay to identify small molecule antagonists of the glucocorticoid receptor (GR) signaling pathway - cell viability counter screen (AID 720693). Note: nearly all actives have a fitted effect of over 55% in size.
Experiment [2] can be described thus: qHTS assay for identifying genotoxic compounds that show differential cytotoxicity against isogenic chicken DT40 cell lines with known DNA damage response pathways - wild type cell line (AID 743012). Note: nearly all actives have a fitted effect of over 60% in size. Note: potency is the fitted concentration of half-maximal effect. An outline of the steps:
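Using parental DT40 (300 cells/well), compounds delivered in DMSO incubate 40 h at 37 C/5% CO2. CellTiter-Glo reagent then stands 30 min at room temperature, and luminescence gives cell viability.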

Experiment [3] is described as follows: qHTS assay for identifying genotoxic compounds that show differential cytotoxicity against isogenic chicken DT40 cell lines with known DNA damage response pathways - Rev3 mutant cell line (AID 743014). Note: nearly all actives have a fitted effect of over 55% in size. Note: potency is the fitted concentration of half-maximal effect.
Experiment [4] in a line: qHTS assay for identifying genotoxic compounds that show differential cytotoxicity against isogenic chicken DT40 cell lines with known DNA damage response pathways - Rad54/Ku70 mutant cell line (AID 743015). Note: nearly all actives have a fitted effect of over 60% in size. Note: potency is the fitted concentration of half-maximal effect. A general note: qHTS replaces the single test concentration by a dilution series.
Experiment [5] in a line: qHTS assay to identify small molecule antagonists of the androgen receptor (AR) signaling pathway - cell viability counter screen (AID 743033; note: nearly all actives have a fitted effect of over 45% in size).
Experiment [6] in a line: qHTS assay to identify small molecule antagonists of the androgen receptor (AR) signaling pathway using the MDA cell line - cell viability counter screen (AID 743041; note: nearly all actives have a fitted effect of over 45% in size). The gist of the method:
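Viability counter screen run alongside the AR antagonist reporter: cells seeded 5 h before compound, R1881 added, 16 h incubation at 37C without CO2, fluorescent CellTiter-Fluor signal quantified.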

Experiment [7] in a line: qHTS assay to identify small molecule antagonists of the thyroid receptor (TR) signaling pathway - cell viability counter screen (AID 743064). Note: nearly all actives have a fitted effect of over 50% in size. Note: potency is the fitted concentration of half-maximal effect. The gist of the method: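 GH3.TRE-Luc cells, 4 h pre-plating; cpd + T3 1 nM final; 37 °C 23.5 h; CellTiter-Fluor 30 min; fluorescence read.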
Experiment [8] deals with thyroid hormone receptor (rat, GH3 cells). The experiment is described as follows: qHTS assay to identify small molecule agonists of the thyroid receptor (TR) signaling pathway (AID 743066; calls by dose curve).
Experiment [9] has as its target Estrogen receptor (Homo sapiens) (UniProt P03372). The experiment is described as follows: qHTS assay to identify small molecule antagonists of the estrogen receptor alpha (ER-alpha) signaling pathway (AID 743069; active = well fitted curve in the direction sought with a large enough effect in the signal ratio in the repeat runs, not every such curve was filed as active; inconclusive = weak or mixed curves, or effect the other way; inactive = no such curve, though single readings can be large or run the other way; the % refers to the signal ratio; note: potency is the fitted concentration of half-maximal effect). The gist of the method: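 Estradiol-stimulated ER-alpha-UAS-bla HEK293 cells, 18 hr compound exposure at 37C. LiveBLAzer B/G substrate, 2 hr RT, fluorescence read.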

The nature of experiment [10]: qHTS assay to identify small molecule antagonists of the estrogen receptor alpha (ER-alpha) signaling pathway - cell viability counter screen (AID 743074; calls by dose curve;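 note: HEK293 cells carrying ER-alpha-UAS-bla reporter stimulated with 17beta-estradiol; nearly all actives have a fitted effect of over 45% in size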; note: potency is the fitted concentration of half-maximal effect).
Experiment [11] addresses Estrogen receptor (Homo sapiens) (UniProt P03372). The experiment is described as follows: qHTS assay to identify small molecule agonists of the estrogen receptor alpha (ER-alpha) signaling pathway (AID 743075; calls by dose curve;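 note: HEK293 GripTite cells with ER-alpha and UAS-driven beta-lactamase reporter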; note: potency is the fitted concentration of half-maximal effect).
The target is the same in experiment [12]. As to the kind of experiment: qHTS assay to identify small molecule agonists of the estrogen receptor alpha (ER-alpha) signaling pathway using the BG1 cell line (AID 743079). Note: nearly all actives have a fitted effect of over 20% in size. Note: potency is the fitted concentration of half-maximal effect.
Experiment [13] in a line: qHTS assay to identify small molecule antagonists of the estrogen receptor alpha (ER-alpha) signaling pathway using the BG1 cell line - cell viability counter screen (AID 743081).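 Note: compound given together with 17beta-estradiol as the ER stimulus; series mostly up to about 70 µM; nearly all actives have a fitted effect of over 45% in size.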
The nature of experiment [14]: qHTS assay to identify aromatase inhibitors - cell viability counter screen (AID 743084).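 Note: cells stimulated with testosterone during compound exposure; nearly all actives have a fitted effect of over 55% in size.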
The target in experiment [15] is Aryl hydrocarbon receptor (Homo sapiens) (UniProt P35869). As to the kind of experiment: qHTS assay to identify small molecule that activate the aryl hydrocarbon receptor (AhR) signaling pathway (AID 743085).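 For activation: HG2L7.5c1 human HepG2 liver cells with stably integrated DRE-driven firefly reporter; series mostly up to about 70 µM.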 Note: nearly all actives have a fitted effect of over 15% in size. Note: potency is the fitted concentration of half-maximal effect. An outline of the steps:
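Luminescence read-out: ONE-Glo reagent, 30 min at room temperature, in HG2L7.5c1 HepG2 reporter cells treated 24 h at 37C. Viability was measured beforehand by CellTiter-Fluor fluorescence after 30 min at 37C.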

The next experiment concerns the target Aromatase (Homo sapiens) (UniProt P11511). As to the kind of experiment: qHTS assay to identify aromatase inhibitors (AID 743083). Note: series mostly up to about 70 µM; nearly all actives have a fitted effect of over 55% in size.
Experiment [16] addresses Androgen receptor (Homo sapiens) (UniProt P10275). The experiment is described as follows: qHTS assay to identify small molecule antagonists of the androgen receptor (AR) signaling pathway (AID 743035; active = well fitted inhibition curve with a large enough effect in the signal ratio in the repeat runs, not every such curve was filed as active; inconclusive = weak or mixed curves, or effect the other way; inactive = no such curve, though single readings can be large or run the other way; the % refers to the signal ratio). The gist of the method: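 Using qHTS, AR-UAS-bla GripTite HEK293 cells received compound, then R1881, and were cultured 16 h at 37C/5% CO2 before a 2 h room-temperature LiveBLAzer B/G FRET substrate step and fluorescence measurement.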

Experiment [17] has the same target. The experiment is described as follows: qHTS assay to identify small molecule agonists of the androgen receptor (AR) signaling pathway (AID 743036; active = well fitted activation curve with a large enough effect in the signal ratio in the repeat runs, with a control signal flat, not every such curve was filed as active; inconclusive = weak or mixed curves, or effect the other way; inactive = no such curve, though single readings can be large or run the other way; the % refers to the signal ratio). An outline of the steps:
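AR-bla HEK293 cells, 2,000/well; 4 h preincubation 37C/5% CO2; compound (DMSO) 16 h at 37C; LiveBLAzer B/G FRET substrate 2 h RT; fluorescence intensity read-out.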

The target is the same in experiment [18]. The experiment is described as follows: qHTS assay to identify small molecule agonists of the androgen receptor (AR) signaling pathway using the MDA cell line (AID 743040; note: nearly all actives have a fitted effect of over 20% in size). The gist of the method: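 Luminescence from ONE-Glo, read after 30 min at room temperature, reflects MMTV-driven luciferase in MDA-kb2 cells (AR- and GR-responsive). Treatment lasted 16 h at 37C, 0% CO2.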

The target is the same in experiment [19]. As to the kind of experiment: qHTS assay to identify small molecule antagonists of the androgen receptor (AR) signaling pathway using the MDA cell line (AID 743042; note: nearly all actives have a fitted effect of over 55% in size). The gist of the method: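 MDA-kb2 cells (human breast carcinoma, stably carrying an MMTV-luciferase reporter responsive to AR and GR) were plated at 3,000 cells/well and preincubated 5 hr at 37C, then given compound plus R1881 agonist for 16 h. ONE-Glo luminescence was read.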

“And” between values parts separate entries of the source, which are not always exact repeats. Equal entries are not always repeated. Some compounds were tested as several samples or in several runs, with calls that do not always agree. The source made the active and inactive calls. Unless noted, calls come from the whole dose curve; as a rule, active = well fitted curve in the direction sought with a large enough effect in the repeat runs; inconclusive = weak or mixed curves; inactive = no such curve, though single readings can be large; an effect the other way counts as inactive or inconclusive.

Sequence of Aromatase (Homo sapiens) (P11511 whole entry, looked up): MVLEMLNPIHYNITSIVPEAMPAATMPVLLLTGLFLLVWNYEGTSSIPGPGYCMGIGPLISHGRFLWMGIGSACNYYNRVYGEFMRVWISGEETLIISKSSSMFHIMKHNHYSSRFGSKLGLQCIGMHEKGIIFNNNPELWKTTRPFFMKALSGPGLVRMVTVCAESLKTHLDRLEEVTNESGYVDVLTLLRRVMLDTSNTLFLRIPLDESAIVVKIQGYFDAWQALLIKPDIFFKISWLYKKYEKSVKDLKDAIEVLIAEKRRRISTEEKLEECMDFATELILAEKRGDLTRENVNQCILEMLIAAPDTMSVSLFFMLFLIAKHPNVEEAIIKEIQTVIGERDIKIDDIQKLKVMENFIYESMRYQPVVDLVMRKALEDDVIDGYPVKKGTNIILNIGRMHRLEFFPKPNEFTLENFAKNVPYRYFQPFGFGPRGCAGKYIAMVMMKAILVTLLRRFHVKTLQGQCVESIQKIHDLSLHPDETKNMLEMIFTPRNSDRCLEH
Sequence of Androgen receptor (Homo sapiens) (P10275 whole entry, looked up): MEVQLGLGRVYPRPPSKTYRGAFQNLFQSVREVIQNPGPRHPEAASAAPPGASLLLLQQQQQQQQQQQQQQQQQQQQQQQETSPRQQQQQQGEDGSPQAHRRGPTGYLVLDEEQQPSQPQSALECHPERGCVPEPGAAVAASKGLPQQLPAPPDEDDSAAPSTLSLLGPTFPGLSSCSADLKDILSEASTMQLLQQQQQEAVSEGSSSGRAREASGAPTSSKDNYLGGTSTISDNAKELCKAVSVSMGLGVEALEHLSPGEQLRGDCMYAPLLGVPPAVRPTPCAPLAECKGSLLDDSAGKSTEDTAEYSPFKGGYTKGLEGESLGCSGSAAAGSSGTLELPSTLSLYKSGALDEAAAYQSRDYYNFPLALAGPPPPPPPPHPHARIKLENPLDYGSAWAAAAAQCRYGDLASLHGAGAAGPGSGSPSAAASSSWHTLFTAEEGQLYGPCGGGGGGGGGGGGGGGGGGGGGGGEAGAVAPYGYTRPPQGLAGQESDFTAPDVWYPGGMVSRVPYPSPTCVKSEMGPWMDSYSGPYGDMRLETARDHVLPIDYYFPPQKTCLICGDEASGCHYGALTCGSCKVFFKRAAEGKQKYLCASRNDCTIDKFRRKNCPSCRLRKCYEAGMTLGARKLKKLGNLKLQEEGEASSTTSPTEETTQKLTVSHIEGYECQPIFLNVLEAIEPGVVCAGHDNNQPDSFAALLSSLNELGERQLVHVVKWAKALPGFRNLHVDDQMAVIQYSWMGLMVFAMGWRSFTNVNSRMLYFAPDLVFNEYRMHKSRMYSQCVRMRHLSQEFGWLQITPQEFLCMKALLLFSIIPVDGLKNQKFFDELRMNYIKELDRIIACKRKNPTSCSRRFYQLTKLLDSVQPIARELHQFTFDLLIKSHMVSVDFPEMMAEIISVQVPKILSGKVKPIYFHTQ
Sequence of Aryl hydrocarbon receptor (Homo sapiens) (P35869 whole entry, looked up): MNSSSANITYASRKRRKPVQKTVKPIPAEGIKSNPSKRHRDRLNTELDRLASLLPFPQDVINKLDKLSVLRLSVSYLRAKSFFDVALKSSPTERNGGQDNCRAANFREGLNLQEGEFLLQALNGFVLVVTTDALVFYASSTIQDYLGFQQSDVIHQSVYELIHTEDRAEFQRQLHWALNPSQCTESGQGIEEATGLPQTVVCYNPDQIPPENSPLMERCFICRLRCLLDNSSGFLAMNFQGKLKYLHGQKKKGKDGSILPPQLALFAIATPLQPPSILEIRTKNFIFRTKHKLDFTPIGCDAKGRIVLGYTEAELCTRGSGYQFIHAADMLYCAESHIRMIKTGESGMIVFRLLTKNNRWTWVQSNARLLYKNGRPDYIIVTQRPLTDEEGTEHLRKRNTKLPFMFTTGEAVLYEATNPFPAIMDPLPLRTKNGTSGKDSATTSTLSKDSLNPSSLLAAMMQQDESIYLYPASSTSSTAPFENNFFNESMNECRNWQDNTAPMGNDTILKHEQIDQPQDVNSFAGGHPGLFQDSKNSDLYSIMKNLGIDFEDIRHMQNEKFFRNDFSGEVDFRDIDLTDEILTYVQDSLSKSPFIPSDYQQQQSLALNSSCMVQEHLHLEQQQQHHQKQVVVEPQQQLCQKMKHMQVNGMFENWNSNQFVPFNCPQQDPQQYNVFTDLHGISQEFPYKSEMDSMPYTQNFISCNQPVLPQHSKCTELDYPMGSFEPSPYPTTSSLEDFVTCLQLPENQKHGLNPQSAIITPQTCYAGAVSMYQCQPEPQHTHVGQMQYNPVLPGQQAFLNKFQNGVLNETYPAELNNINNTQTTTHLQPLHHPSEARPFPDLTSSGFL
Sequence of Estrogen receptor (Homo sapiens) (P03372 whole entry, looked up): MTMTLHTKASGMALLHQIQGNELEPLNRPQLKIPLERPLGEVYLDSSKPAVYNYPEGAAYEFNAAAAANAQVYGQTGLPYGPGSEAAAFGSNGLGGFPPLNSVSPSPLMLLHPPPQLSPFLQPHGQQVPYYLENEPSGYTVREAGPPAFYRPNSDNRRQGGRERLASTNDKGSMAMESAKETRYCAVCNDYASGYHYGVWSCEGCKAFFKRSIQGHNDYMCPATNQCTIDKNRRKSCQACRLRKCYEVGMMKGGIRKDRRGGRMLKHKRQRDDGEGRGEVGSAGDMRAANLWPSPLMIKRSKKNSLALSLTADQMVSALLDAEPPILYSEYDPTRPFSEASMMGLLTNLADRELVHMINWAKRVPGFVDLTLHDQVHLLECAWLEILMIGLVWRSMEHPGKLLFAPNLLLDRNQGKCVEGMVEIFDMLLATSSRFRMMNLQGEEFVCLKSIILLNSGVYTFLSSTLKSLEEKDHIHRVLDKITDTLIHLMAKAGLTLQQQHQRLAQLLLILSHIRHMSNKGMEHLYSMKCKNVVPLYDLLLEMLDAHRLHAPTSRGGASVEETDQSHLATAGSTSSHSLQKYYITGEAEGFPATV

As for `Nc1ccc(-c2ccc(N)c(Cl)c2)cc1Cl`, the Potency result in [1], in experiment [5], in experiment [6], in experiment [8], in [13] and in experiment [14] was “inactive” throughout. For the same compound, the Potency is 54.5 µM (active) in experiment [2]; 48.8 µM (active) and 28.6 µM (active) and 54.5 µM (active) in experiment [3]; 61.4 µM (active) and 50.8 µM (active) and 54.5 µM (active) in experiment [4]; 30.8 µM (active) and 18 µM (active) and 30.6 µM (active) in experiment [7]; 27.7 µM [inhibitor] (active) in experiment [9]; “inactive and 17.4 µM (active)” in [10]. The Potency is 24.7 µM [inconclusive] (active) and 20.4 µM [inconclusive] (active) and 54.9 µM [inconclusive] (active) in experiment [11]; 9.04 µM (active) and 6.86 µM (active) in experiment [12]; 7.74 µM (active) and 6.4 µM (active) and 19.3 µM (active) in [15].
In the case of `Oc1ccccc1-c1ccccc1`, the Potency entry in experiment [1], in experiment [2], in experiment [3], in [4], in experiment [5] and in experiment [6] was “inactive” throughout. Moreover, the Potency entry in experiment [7], in experiment [8], in [9], in experiment [10], in experiment [11] and in experiment [12] was “inactive” throughout. Also, the Potency entry (in [13]; with Aromatase (Homo sapiens); in [14]) was “inactive” throughout. In experiment [15], the Potency result is “inactive and 24.9 µM (active)”.
In the case of `CCC(=O)C(CC(C)N(C)C)(c1ccccc1)c1ccccc1` (stereo not given), the Potency result in experiment [1], in [5], in experiment [6], in experiment [19], in experiment [8] and in experiment [9] was “inactive” in each case. The Potency entry (in [10]; in experiment [11]; in experiment [12]; in experiment [13]; with Aromatase (Homo sapiens); in [15]) was “inactive” each time. In addition, the Potency in [2] is 24.4 µM (active) and 41.5 µM (active); in experiment [3] it was 48.8 µM (active) and 60.7 µM (active) and 46.6 µM (active); in [4] it was 43.5 µM (active) and 41.5 µM (active); in [7] it was 24.4 µM (active) and 27.1 µM (active) and 33 µM (active). Further, the result in experiment [16], in experiment [17] and in experiment [18] was inactive.
For `O=C(O)CCl`, the Potency entry in experiment [1], in experiment [2], in [3], in experiment [4], in experiment [5] and in [6] was “inactive” throughout. For the same compound, the Potency entry (in experiment [7]; in experiment [8]; in experiment [10]; in experiment [13]; in the experiment with Aromatase (Homo sapiens); in experiment [14]) was “inactive” in each case.
As for `C1CCC(NC2CCCCC2)CC1`, the Potency entry in experiment [1], in experiment [2], in [3], in experiment [4], in experiment [5] and in [6] was “inactive” in each case. The Potency entry in [7], in experiment [8], in [9], in [10], in experiment [11] and in experiment [12] was “inactive” each time. Also, the Potency entry (in [13]; with Aromatase (Homo sapiens); in [14]; in [15]) was “inactive” throughout.
With `CC(Cl)(Cl)C(=O)O`, the Potency result in experiment [1], in [2], in experiment [3], in experiment [4], in experiment [5] and in [6] was “inactive” throughout. In addition, the Potency entry in experiment [7], in experiment [8], in experiment [9], in experiment [10], in [11] and in experiment [12] was “inactive” each time. Further, the Potency entry (in experiment [13]; with Aromatase (Homo sapiens); in [14]; in [15]) was “inactive” in each case.
For `O=C(O)COc1ccc(Cl)cc1Cl`, the Potency result in [1], in experiment [2], in experiment [3], in experiment [4], in experiment [5] and in [6] was “inactive” throughout. The Potency entry in experiment [7], in experiment [10] and in experiment [13] was “inactive” each time.
Consider `CCOP(=S)(OCC)Oc1ccc2c(C)c(Cl)c(=O)oc2c1`, for which the Potency result in [1], in experiment [5], in experiment [6], in experiment [7], in [8] and in [10] was “inactive” throughout. Also, the Potency result (in experiment [13]; in the experiment with Aromatase (Homo sapiens); in experiment [14]) was “inactive” throughout. Besides, the Potency entry in experiment [2] was “inactive and 17.2 µM (active)”; in [3], “inactive and 19.3 µM (active)”; in experiment [4], “inactive and 17.2 µM (active)”; in [15] it was 596 nM (active) and 98 nM (active).
As to `CCn1cc[n+](C)c1C`, the Potency entry in [1], in experiment [2], in experiment [3], in experiment [4], in experiment [5] and in experiment [6] was “inactive” each time. Besides, the Potency entry (in experiment [7]; in [10]; in experiment [13]; with Aromatase (Homo sapiens); in experiment [14]; in [15]) was “inactive” each time.
In the case of `CCC[N+]1(C)CCCCC1`, the Potency entry in experiment [1], in [2], in experiment [3], in [4], in experiment [5] and in experiment [6] was “inactive” each time. Also, the Potency entry (in experiment [7]; in experiment [8]; in [10]; in experiment [13]; in the experiment with Aromatase (Homo sapiens); in [14]) was “inactive” each time. Further, the Potency result in experiment [15] is “inactive”.
Turning to `O=c1nc(O)n(Cl)c(=O)n1Cl`, the Potency entry in experiment [1], in experiment [2], in experiment [3], in experiment [4], in [5] and in experiment [6] was “inactive” in each case. The Potency result (in experiment [7]; in experiment [8]; in experiment [10]; in experiment [13]; with Aromatase (Homo sapiens); in [14]) was “inactive” throughout. Moreover, in [15], the Potency entry is “inactive”.
In the case of `COc1ccc(N)cc1`, the Potency entry in experiment [1], in experiment [2], in experiment [5], in experiment [6], in experiment [7] and in experiment [8] was “inactive” throughout. The Potency entry (in experiment [10]; in experiment [13]; in the experiment with Aromatase (Homo sapiens); in experiment [14]) was “inactive” throughout. The Potency in experiment [3] was 60.6 µM (active) and 45.4 µM (active); in experiment [4], 53.5 µM (active) and 60.6 µM (active) and inactive; in [15], 60.1 µM (active) and inactive and 30.6 µM (active).
Turning to `CC[N+]1(C)CCCC1`, the Potency result in experiment [1], in experiment [5], in experiment [6], in experiment [7], in [8] and in [10] was “inactive” throughout. The Potency result (in experiment [13]; with Aromatase (Homo sapiens); in [14]; in experiment [15]) was “inactive” in each case. For the same compound, the Potency entry in experiment [2] was “inactive and 971 nM (active)”; in [3], “inactive and 612 nM (active)”; in [4] it was “inactive and 771 nM (active)”.
